Molecules are shown by their SMILES. Screen size: about 360,000 compounds; about 25,000 (6.9%) were called active. Roughly 9% stayed inconclusive and do not appear here. The list comes from a sample in which actives are over-represented; it also holds similar structures and randomly drawn compounds. A number with no mark means an inactive call. Calls come from the whole dose curve; as a rule, active = well fitted inhibition curve with a large enough effect; inconclusive = small, poorly fitted or top-dose-only effect; inactive = flat fitted curve, though single readings scatter.
Potency is the fitted concentration of half-maximal effect.

This assay deals with Luciferin 4-monooxygenase (Photinus pyralis) (UniProt P08659). Briefly: qHTS profiling assay for firefly luciferase inhibitor/activator using purifed enzyme and Km concentrations of substrates (counterscreen for miR-21 project).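 For activity change, negative = inhibition: plate controls were vehicle for no effect and reference inhibitor for full effect.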 Note: nearly all actives have a fitted effect of over 55% in size. Particulars: purified FLuc, luminescence inhibition; series mostly up to 57.5 µM; activity change, negative = inhibition: at the top concentration. The method in brief: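 Purified P. pyralis luciferase (10nM final) with 10uM D-luciferin and 10uM ATP (Km levels) in 50mM Tris acetate pH 7.5, 10mM Mg acetate, 0.01% Tween-20, 0.05% BSA; qHTS 6-point titration, ~60 µM downward; luminescence read.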
Luciferin 4-monooxygenase (Photinus pyralis), sequence (P08659 whole entry, looked up): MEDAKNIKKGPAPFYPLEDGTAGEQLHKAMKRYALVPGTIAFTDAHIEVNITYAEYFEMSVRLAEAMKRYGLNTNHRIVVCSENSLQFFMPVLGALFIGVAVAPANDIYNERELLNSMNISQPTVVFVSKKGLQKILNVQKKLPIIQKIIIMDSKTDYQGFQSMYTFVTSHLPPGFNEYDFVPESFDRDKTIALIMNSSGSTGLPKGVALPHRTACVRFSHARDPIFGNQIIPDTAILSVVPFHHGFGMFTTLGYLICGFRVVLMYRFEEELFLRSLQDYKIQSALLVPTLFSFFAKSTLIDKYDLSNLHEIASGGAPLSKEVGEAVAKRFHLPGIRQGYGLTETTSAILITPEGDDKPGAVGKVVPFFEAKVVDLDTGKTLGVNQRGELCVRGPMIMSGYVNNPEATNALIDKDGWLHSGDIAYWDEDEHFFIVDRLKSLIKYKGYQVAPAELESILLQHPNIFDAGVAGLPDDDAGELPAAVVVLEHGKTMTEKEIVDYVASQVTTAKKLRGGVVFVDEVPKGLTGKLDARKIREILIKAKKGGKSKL
For orientation: qHTS replaces the single test concentration by a dilution series.
On to `CCOC(=O)c1ccc(NC(=O)CCS(=O)(=O)c2ccc(C)cc2)cc1`, for which the “activity change, negative = inhibition” value was -0.943%.

On to `CC(=O)Nc1nc(N(C)C)nc(N(C)C)n1`, for which the Potency was 26.9 µM (active). As to `Cc1cccc(-n2ncc(C(=O)N3CCC(C)CC3)c2C2CCN(C(=O)OC(C)(C)C)CC2)c1`, the “activity change, negative = inhibition” value is -2.75%. For `CCC(C(=O)Nc1cccc(-c2nc3cccnc3s2)c1C)c1ccccc1` (stereo not drawn), the “activity change, negative = inhibition” value was -0.908%. The same measure, in the same setting: with `CCN(Cc1ccccc1)Cc1c(O)ccc2c(=O)c(-c3ccc(Cl)cc3Cl)coc12` the figure was 1.52%; with `Cc1ccc(NC(=O)CN2CCc3ccccc3C2)cc1C`, -21.8%. For the molecule `COc1ccc(-c2noc(-c3cccc(OC)c3OC)n2)cc1OC`, the Potency is 2.39 µM (active). In the case of `CCSc1nnc(NC(=O)c2ccc(C)cc2)s1`, the Potency was 2.69 µM (active). Consider `CC(C)Nc1nnc(SCC(=O)c2c[nH]c3ccccc23)s1`, for which the “activity change, negative = inhibition” value was -11.3%. The same measure, in the same setting: with `NS(=O)(=O)c1ccc(NC(=O)COc2ccc(S(=O)(=O)NC3CCCCC3)cc2)cc1` the figure was -1.09%; with `CCN1CCN(C(=O)CSc2ccc(C)cc2)CC1`, -14.3%; with `Cc1ccc(NC(=O)C(=O)NCC(c2cccnc2)N2CCOCC2)cc1` (stereo not drawn), -1.67%. The same measure, in the same setting: to `COc1cc2c(cc1OC)C(COc1ccc(F)cc1)N(C(=O)c1ccccc1F)CC2` (stereo not drawn) belongs -12.9%; to `COc1cc(/C=N/NC(=O)c2cccnc2)ccc1OC(=O)c1cccc(Br)c1`, 0.287%.

In the case of `CC(C)COC(=O)c1ccc(NC(=O)C2C3C=CC(C3)C2C(=O)O)cc1` (stereo not drawn), the Potency was 19 µM (active). For the molecule `COc1ccccc1CC(=O)Nc1ccc(F)cc1F`, the “activity change, negative = inhibition” value was -3.36%. `O=C(Nc1ccc(-c2csc(Nc3cccc(C(F)(F)F)c3)n2)cc1)c1cccc(C(F)(F)F)c1`: the “activity change, negative = inhibition” value was 1.5%. Still for that read-out and setting: with `O=C(NNC(=O)c1ccc(-n2cncn2)c([N+](=O)[O-])c1)c1ccccc1` the figure was -7.75%. `O=C(COc1ccccc1F)Nc1ccc(C(=O)OCc2cc(=O)n3nc(C4CC4)sc3n2)cc1`: the “activity change, negative = inhibition” value is -1.77%. Turning to `O=C(Cc1c(F)cccc1Cl)Nc1ccc(-n2cnnn2)cc1`, the “activity change, negative = inhibition” value is 2.75%. For `COc1ccc(Br)cc1C1CC(=O)Nc2c1c(C)nn2-c1nc(C)cc(C)n1` (stereo not drawn), the “activity change, negative = inhibition” value is -8.06%. As for `Cc1oc(C)c(C(=O)NCCCC(=O)O)c1C(=O)NCCCC(=O)O`, the “activity change, negative = inhibition” value is -0.349%. Still for that read-out and setting: with `COc1cc([N+](=O)[O-])ccc1NC(=O)COC(=O)CCOc1ccc(C)cc1` the figure was -1.29%; with `Cc1csc(=O)n1CCC(=O)OCC(=O)NNC(=O)c1ccc(Br)cc1`, 2.67%. Consider `CO/N=C/CC(=O)c1ccc(OC)cc1`, for which the “activity change, negative = inhibition” value is -0.488%. Still for that read-out and setting: to `O=C(c1c(Cl)cccc1Cl)N1CCN(c2cccc3[nH]ccc23)CC1` belongs -2.83%; to `COc1ccc(CCNC(=O)COC(=O)C2CC2C)cc1` (stereo not drawn), 5.85%. The same measure, in the same setting: to `COc1cccc(CNC(=O)Cn2ncn3c(cc4ccccc43)c2=O)c1` belongs 3.75%; to `Fc1ccc(CSc2nnc(-c3cc4c(s3)-c3ccccc3CC4)o2)cc1`, -1.05%; to `CCOc1ccc(NC(=S)N2CCCCCC2)cc1`, -7.6%. Still for that read-out and setting: to `CN1C(=O)c2ccc(NC(=O)C3CCCCC3)cc2C1=O` belongs -1.5%. For `COc1ccc(NC(=O)Nc2ccc3nsnc3c2)cc1`, the Potency was 6.75 µM (active). With `CCN1C(=O)c2ccccc2S(=O)c2ccc(C(=O)NCc3ccc(F)cc3)cc21` (stereo not drawn), the “activity change, negative = inhibition” value was 1.08%. Same read-out and setting: to `Cc1ccc(C)c(NC(=O)COC(=O)CSc2ccccc2)c1` belongs 6.9%; to `Cc1ccc(-c2noc(CSc3nnc(-c4cccs4)n3C)n2)cc1`, -21.4%. For the molecule `Cc1ccnc(NC(=O)CCNS(=O)(=O)c2ccc(C)c(C)c2)c1`, the Potency is 4.78 µM (active).

`COc1ccccc1CNC(=O)CCCN1C(=O)NC2(CCCC2)C1=O`: the “activity change, negative = inhibition” value was -1.94%. Same read-out and setting: to `Cc1cccn2c(=O)c(C=O)c(Nc3ccc(S(N)(=O)=O)cc3)nc12` belongs 0.613%. On the same count and under the same terms, to `Cc1ccccc1CNC(=O)Cn1c(C)c2cnn(-c3ccccc3)c(=O)c2c1C` belongs 1.72%; to `O=C(CNC(=O)c1cccnc1)N/N=C/c1cccnc1`, 2.58%. Consider `O=C(Nc1ccccc1F)c1ccc2c(c1)OCO2`, for which the Potency is 19 µM (active). Take `O=C(NCC1CCCO1)c1cc2c([nH]c3ccccc32)c(-c2ccc(F)cc2)n1` (stereo not drawn): the “activity change, negative = inhibition” value is 2.88%. On to `Nc1cccc(CCc2nc3ccccc3[nH]2)c1`, for which the “activity change, negative = inhibition” value was -21.6%.

Consider `Cc1ccccc1CN(c1ccc(C(=O)NCC2CCCO2)cc1)S(C)(=O)=O` (stereo not drawn), for which the “activity change, negative = inhibition” value was -0.433%. Regarding `O=C(Nc1ccc2oc(-c3ccccc3F)nc2c1)c1ccco1`, the Potency is 6.01 µM (active). On to `CCc1noc(C)c1C(=O)Nc1nc2ccc(OC)cc2s1`, for which the Potency is 5.36 µM (active).

As for `COc1cc(/C=N\Nc2nc(-c3cccs3)c(NC(C)=O)s2)ccc1O`, the Potency is 7.57 µM (active).

Take `CCOC(=O)C1CCCN(C(=O)/C=C/c2ccc(OC)cc2)C1` (stereo not drawn): the “activity change, negative = inhibition” value was -18.1%.

As to `O=C(NCc1ccc(Cl)c(Cl)c1)c1cccnc1`, the “activity change, negative = inhibition” value is 3.25%. Same read-out and setting: to `CCCOc1ccc(NC(=O)CC2C(=O)N(c3ccccc3)C(=O)N2Cc2ccco2)cc1` (stereo not drawn) belongs -2.45%; to `COc1ccc(CNC(=O)CSc2nc3ccccc3nc2Cc2ccccc2)cc1`, -6.86%; to `COCCn1cnnc1SCC(=O)Nc1cccc(S(=O)(=O)N2CCCCC2)c1`, 3.11%. The same measure, in the same setting: to `CN1C(=O)c2cccc3c(N)ccc(c23)C1=O` belongs -5.13%.

The record behind these values is PubChem BioAssay AID588342 (National Center for Advancing Translational Sciences (NCATS), 2011).
